Reference: publication PMC7862700, “An all-to-all approach to the identification of sequence-specific readers for epigenetic DNA modifications on cytosine”

What was measured:
Test in all cases: DAPPL (digital affinity profiling via proximity ligation, sequencing); 10 mM Tris-HCl pH 7.5, 50 mM NaCl, 1 mM DTT, 4% glycerol, room temperature, 30 min; GST-TFs on glutathione beads, 16-mer random dsDNA library, 0.1% formaldehyde crosslink after washing; high values mean tight binding
[1] = target: T1, FEV (Homo sapiens, UniProt Q99581 1-238); settings: protein: recombinant; tags: N-terminal GST; dsDNA, one strand shown
T1 sequence: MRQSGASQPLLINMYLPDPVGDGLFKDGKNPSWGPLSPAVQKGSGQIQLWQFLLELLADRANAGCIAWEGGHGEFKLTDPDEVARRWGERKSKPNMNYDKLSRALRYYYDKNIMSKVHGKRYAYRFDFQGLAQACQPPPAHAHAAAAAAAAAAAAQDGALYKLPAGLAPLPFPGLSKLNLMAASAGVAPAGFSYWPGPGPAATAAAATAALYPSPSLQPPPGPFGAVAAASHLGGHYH
Outline: (§1)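 Binding signal is each hexamer's read frequency for a factor divided by its frequency in the tag-only sample. The factors were GST-fused human transcription factors from yeast, captured on glutathione beads, DNA-barcoded and pooled with that sample. Pools were incubated with 200 nmole of a random double-stranded 16-mer DNA library in Tris/NaCl/DTT/glycerol buffer at room temperature for 30 min, then washed, crosslinked with 0.1% formaldehyde, proximity-ligated with BsaI/T4 ligase (1 h, 37 °C), PCR-amplified and sequenced on an Illumina NextSeq500.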

[2] = target: ETV5 (Homo sapiens, UniProt P41161 1-510); settings: protein: recombinant; tags: N-terminal GST; dsDNA, one strand shown
Sequence of ETV5 (P41161 whole entry): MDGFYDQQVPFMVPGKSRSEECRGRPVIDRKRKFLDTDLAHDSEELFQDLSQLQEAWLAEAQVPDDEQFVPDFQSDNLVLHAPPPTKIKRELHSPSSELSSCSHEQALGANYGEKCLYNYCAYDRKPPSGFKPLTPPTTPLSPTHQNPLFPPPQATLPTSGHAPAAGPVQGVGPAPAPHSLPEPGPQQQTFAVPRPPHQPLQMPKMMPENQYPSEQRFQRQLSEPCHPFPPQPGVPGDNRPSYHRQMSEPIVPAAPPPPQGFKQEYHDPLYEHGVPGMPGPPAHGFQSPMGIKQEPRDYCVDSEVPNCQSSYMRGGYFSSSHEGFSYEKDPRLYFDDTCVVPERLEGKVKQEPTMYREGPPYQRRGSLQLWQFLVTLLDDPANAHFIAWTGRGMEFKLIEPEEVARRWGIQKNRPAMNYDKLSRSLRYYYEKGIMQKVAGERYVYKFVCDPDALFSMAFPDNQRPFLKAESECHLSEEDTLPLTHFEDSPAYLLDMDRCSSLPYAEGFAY
Outline: as §1

[3] = target: HSF1 (Homo sapiens, UniProt Q00613 1-529); settings: protein: recombinant; tags: N-terminal GST; chain copies: 3; dsDNA, one strand shown
Sequence of HSF1 (Q00613 whole entry): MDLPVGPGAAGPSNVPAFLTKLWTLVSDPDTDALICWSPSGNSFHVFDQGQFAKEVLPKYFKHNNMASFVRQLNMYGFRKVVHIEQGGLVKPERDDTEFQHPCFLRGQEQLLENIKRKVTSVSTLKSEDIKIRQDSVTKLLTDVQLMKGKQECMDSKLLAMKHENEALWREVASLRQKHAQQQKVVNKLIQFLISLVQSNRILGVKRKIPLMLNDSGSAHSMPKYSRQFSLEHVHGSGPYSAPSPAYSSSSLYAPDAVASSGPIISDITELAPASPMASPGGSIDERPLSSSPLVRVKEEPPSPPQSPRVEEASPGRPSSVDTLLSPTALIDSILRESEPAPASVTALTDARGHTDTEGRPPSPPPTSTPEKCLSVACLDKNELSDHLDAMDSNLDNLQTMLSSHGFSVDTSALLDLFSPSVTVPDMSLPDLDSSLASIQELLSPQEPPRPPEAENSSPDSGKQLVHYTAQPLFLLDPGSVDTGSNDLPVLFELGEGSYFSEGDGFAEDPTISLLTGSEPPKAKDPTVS
Outline: as §1

[4] = target: T2, SPIC (Homo sapiens, UniProt Q8N5J4 1-248); settings: protein: recombinant; tags: N-terminal GST; dsDNA, one strand shown
T2 sequence: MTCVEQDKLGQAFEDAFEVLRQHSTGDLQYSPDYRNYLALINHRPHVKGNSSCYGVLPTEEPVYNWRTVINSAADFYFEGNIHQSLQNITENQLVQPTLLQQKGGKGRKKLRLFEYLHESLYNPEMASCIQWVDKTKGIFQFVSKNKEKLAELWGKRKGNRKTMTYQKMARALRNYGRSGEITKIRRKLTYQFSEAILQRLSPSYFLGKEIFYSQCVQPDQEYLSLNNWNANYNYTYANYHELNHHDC
Outline: as §1

[5] = target: ELF4 (Homo sapiens, UniProt Q99607 1-663); settings: protein: recombinant; tags: N-terminal GST; dsDNA, one strand shown
Sequence of ELF4 (Q99607 whole entry): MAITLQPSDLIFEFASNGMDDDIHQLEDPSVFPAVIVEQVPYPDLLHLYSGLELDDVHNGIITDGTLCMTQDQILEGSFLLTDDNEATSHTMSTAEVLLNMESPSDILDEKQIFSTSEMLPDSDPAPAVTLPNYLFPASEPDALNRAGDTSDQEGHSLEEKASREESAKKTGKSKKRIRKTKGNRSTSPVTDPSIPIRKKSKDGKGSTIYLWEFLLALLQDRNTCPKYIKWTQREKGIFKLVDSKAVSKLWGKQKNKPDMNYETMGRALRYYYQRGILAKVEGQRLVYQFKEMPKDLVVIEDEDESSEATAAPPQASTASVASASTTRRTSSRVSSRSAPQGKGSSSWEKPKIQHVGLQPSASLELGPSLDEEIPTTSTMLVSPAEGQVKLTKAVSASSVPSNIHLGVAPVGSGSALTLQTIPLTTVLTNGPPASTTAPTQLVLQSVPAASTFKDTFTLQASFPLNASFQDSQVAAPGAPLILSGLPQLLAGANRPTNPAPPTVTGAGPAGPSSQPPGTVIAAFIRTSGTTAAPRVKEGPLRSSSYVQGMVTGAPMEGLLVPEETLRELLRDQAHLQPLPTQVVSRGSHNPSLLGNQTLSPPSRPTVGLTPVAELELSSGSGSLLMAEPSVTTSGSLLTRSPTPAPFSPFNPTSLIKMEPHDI
Outline: as §1

[6] = target: T3, ELK4 (Homo sapiens, UniProt P28324-2 1-405); settings: protein: recombinant; tags: N-terminal GST; dsDNA, one strand shown
T3 sequence: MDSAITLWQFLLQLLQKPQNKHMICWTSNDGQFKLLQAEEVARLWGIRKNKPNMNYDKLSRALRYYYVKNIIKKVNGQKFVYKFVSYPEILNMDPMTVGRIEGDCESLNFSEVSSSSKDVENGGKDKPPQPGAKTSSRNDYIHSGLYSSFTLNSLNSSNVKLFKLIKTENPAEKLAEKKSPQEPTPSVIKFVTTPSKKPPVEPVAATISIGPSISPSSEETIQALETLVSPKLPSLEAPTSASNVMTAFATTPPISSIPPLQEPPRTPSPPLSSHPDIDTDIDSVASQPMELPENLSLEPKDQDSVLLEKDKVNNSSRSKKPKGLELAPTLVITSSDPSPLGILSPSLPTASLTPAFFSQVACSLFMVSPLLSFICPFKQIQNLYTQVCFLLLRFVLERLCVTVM
Outline: as §1

[7] = target: T4, ETV2 (Homo sapiens, UniProt O00321 1-342); settings: protein: recombinant; tags: N-terminal GST; dsDNA, one strand shown
T4 sequence: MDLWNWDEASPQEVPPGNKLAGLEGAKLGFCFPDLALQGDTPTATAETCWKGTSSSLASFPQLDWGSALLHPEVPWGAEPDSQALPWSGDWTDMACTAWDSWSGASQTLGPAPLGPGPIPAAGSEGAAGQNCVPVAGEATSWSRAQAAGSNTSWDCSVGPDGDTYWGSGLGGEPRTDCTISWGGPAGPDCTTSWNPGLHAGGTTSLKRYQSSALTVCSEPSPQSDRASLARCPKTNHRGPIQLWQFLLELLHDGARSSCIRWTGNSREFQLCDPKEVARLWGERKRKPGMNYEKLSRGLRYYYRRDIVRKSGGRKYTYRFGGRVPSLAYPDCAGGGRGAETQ
Outline: as §1

[8] = target: T5, ELF3 (Homo sapiens, UniProt P78545 1-371); settings: protein: recombinant; tags: N-terminal GST; dsDNA, one strand shown
T5 sequence: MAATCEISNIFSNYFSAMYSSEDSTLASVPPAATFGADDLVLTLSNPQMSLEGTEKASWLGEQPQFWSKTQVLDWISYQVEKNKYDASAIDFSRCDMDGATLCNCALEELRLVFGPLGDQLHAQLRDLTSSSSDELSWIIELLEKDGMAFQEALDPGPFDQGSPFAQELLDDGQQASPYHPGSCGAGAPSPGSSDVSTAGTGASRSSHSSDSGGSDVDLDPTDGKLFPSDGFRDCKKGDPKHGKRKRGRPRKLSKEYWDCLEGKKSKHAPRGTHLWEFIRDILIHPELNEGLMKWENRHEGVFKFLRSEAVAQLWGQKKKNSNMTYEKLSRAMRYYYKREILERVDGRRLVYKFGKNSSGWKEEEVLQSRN
Outline: as §1

[9] = target: CRX (Homo sapiens, UniProt O43186 1-299); settings: protein: recombinant; tags: N-terminal GST; dsDNA, one strand shown
Sequence of CRX (O43186 whole entry): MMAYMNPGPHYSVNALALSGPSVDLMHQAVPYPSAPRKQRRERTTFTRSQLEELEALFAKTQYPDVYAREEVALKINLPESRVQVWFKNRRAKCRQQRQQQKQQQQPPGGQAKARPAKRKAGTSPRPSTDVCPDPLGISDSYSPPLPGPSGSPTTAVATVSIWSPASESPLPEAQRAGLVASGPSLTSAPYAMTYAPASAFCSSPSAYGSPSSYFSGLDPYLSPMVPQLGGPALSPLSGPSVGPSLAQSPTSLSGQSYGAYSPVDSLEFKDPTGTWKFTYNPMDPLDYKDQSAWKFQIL
Outline: as §1

[10] = target: ETV1 (Homo sapiens, UniProt P50549 1-477); settings: protein: recombinant; tags: N-terminal GST; dsDNA, one strand shown
Sequence of ETV1 (P50549 whole entry): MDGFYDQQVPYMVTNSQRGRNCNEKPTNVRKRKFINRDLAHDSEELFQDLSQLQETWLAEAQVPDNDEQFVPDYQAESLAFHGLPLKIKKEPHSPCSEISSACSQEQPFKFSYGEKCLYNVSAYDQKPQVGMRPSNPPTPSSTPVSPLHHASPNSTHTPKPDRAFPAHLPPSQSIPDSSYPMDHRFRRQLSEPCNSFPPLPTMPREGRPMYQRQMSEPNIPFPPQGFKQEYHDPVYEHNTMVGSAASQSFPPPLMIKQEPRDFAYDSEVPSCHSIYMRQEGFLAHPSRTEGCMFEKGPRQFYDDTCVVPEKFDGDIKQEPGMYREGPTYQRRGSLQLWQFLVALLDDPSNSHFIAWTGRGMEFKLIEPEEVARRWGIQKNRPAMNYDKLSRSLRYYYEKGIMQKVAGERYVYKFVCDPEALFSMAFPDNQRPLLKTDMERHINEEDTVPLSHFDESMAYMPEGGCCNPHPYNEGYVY
Outline: as §1

[11] = target: T6, ERF (Homo sapiens, UniProt P50548 1-548); settings: protein: recombinant; tags: N-terminal GST; dsDNA, one strand shown
T6 sequence: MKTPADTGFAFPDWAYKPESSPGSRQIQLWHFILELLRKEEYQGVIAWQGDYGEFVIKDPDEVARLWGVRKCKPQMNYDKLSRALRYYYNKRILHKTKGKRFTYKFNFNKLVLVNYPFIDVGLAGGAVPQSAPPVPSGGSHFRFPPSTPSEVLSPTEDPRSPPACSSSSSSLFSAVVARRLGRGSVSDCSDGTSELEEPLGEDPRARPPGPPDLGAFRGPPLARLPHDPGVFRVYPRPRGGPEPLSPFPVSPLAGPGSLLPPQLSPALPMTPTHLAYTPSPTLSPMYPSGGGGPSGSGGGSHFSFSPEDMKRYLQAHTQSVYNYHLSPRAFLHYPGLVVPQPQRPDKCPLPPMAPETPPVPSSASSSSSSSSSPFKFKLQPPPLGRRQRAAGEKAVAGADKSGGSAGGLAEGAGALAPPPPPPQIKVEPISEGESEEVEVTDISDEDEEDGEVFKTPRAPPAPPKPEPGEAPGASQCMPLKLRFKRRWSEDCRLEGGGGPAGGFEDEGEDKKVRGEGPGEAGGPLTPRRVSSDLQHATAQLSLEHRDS
Outline: as §1

[12] = target: T7, ETV3L (Homo sapiens, UniProt Q6ZN32 1-361); settings: protein: recombinant; tags: N-terminal GST; dsDNA, one strand shown
T7 sequence: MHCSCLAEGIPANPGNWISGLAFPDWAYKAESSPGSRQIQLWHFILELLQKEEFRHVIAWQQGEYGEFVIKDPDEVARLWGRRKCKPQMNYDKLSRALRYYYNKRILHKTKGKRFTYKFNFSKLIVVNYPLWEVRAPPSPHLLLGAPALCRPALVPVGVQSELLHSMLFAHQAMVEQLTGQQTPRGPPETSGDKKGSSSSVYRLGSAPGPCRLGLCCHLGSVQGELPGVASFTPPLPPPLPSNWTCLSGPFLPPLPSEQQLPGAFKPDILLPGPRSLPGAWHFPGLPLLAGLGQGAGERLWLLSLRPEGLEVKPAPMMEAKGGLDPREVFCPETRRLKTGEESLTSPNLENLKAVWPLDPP
Outline: as §1

[13] = target: T8, ETS2 (Homo sapiens, UniProt P15036 1-469); settings: protein: recombinant; tags: N-terminal GST; dsDNA, one strand shown
T8 sequence: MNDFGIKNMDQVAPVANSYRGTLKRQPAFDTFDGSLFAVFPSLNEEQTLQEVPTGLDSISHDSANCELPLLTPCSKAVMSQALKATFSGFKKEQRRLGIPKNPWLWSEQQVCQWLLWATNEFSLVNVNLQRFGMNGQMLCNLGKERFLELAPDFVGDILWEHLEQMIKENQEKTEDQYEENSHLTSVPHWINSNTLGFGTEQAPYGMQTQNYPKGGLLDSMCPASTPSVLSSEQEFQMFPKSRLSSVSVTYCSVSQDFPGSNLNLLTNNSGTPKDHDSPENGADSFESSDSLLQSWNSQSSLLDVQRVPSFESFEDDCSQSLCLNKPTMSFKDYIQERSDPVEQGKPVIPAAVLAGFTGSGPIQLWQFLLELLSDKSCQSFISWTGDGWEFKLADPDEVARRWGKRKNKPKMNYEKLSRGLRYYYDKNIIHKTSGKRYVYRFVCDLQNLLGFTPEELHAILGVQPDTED
Outline: as §1

[14] = target: T9, SPDEF (Homo sapiens, UniProt O95238 1-335); settings: protein: recombinant; tags: N-terminal GST; dsDNA, one strand shown
T9 sequence: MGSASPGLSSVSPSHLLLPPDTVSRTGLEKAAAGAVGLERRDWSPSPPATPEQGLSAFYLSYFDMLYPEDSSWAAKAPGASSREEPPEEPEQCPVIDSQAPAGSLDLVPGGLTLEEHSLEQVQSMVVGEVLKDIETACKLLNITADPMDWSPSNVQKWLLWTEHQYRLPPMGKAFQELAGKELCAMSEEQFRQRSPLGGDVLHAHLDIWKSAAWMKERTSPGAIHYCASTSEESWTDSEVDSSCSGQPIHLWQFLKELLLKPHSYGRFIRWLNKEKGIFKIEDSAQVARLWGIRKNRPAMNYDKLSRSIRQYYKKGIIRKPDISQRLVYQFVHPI
Outline: as §1

[15] = target: T10, ETV7 (Homo sapiens, UniProt Q9Y603 1-341); settings: protein: recombinant; tags: N-terminal GST; dsDNA, one strand shown
T10 sequence: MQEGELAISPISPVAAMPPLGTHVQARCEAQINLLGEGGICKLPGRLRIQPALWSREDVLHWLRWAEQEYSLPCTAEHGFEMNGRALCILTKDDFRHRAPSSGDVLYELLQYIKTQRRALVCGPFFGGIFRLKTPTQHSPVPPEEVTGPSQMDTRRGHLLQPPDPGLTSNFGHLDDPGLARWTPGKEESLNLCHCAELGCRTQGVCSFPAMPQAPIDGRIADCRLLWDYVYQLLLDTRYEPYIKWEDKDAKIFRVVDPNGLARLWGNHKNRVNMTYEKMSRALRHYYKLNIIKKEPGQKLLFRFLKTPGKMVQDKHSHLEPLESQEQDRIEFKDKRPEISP
Outline: as §1

[16] = target: T11, ELF5 (Homo sapiens, UniProt Q9UKW6-2 1-255); settings: protein: recombinant; tags: N-terminal GST; dsDNA, one strand shown
T11 sequence: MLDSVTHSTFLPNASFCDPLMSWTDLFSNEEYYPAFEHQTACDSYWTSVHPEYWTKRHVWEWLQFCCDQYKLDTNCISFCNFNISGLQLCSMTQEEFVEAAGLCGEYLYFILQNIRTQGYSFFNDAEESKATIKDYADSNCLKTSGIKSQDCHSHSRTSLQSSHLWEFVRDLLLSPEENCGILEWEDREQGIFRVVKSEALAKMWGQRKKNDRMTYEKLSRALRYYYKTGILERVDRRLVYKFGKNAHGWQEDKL
Outline: as §1

[17] = target: T12, ETV3 (Homo sapiens, UniProt P41162-2 1-143); settings: protein: recombinant; tags: N-terminal GST; dsDNA, one strand shown
T12 sequence: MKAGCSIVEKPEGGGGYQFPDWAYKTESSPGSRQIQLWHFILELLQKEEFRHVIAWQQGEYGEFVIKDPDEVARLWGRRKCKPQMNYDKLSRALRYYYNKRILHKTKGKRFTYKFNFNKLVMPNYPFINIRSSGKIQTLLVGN
Outline: as §1

[18] = target: ETV6 (Homo sapiens, UniProt P41212 1-452); settings: protein: recombinant; tags: N-terminal GST; dsDNA, one strand shown
Sequence of ETV6 (P41212 whole entry): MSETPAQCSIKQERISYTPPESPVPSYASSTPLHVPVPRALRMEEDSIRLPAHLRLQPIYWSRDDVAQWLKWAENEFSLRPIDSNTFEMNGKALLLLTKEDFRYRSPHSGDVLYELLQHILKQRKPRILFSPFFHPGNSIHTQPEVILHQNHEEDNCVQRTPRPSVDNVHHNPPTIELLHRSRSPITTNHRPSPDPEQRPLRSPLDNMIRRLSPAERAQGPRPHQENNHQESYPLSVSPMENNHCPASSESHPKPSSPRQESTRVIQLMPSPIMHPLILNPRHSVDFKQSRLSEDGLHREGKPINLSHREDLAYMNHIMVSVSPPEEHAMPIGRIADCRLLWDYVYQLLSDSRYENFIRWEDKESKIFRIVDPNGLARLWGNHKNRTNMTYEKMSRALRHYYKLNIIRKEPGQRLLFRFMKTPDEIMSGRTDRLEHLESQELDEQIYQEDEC
Outline: as §1

GTATTC
binding signal [1]: 1.18 fold enrichment (6-mer frequency, TF over GST control) | binding signal [2]: 1.32 fold enrichment (6-mer frequency, TF over GST control) | binding signal [3]: 1.31 fold enrichment (6-mer frequency, TF over GST control) | binding signal [4]: 1.33 fold enrichment (6-mer frequency, TF over GST control) | binding signal [5]: 1.27 fold enrichment (6-mer frequency, TF over GST control) | binding signal [6]: 1.16 fold enrichment (6-mer frequency, TF over GST control) | binding signal [7]: 1.27 fold enrichment (6-mer frequency, TF over GST control) | binding signal [8]: 1.31 fold enrichment (6-mer frequency, TF over GST control) | binding signal [9]: 1.13 fold enrichment (6-mer frequency, TF over GST control) | binding signal [10]: 1.22 fold enrichment (6-mer frequency, TF over GST control) | binding signal [11]: 1.29 fold enrichment (6-mer frequency, TF over GST control) | binding signal [12]: 1.25 fold enrichment (6-mer frequency, TF over GST control) | binding signal [13]: 1.33 fold enrichment (6-mer frequency, TF over GST control) | binding signal [14]: 1.21 fold enrichment (6-mer frequency, TF over GST control) | binding signal [15]: 1.34 fold enrichment (6-mer frequency, TF over GST control) | binding signal [16]: 1.31 fold enrichment (6-mer frequency, TF over GST control) | binding signal [17]: 1.34 fold enrichment (6-mer frequency, TF over GST control) | binding signal [18]: 1.28 fold enrichment (6-mer frequency, TF over GST control)
